Assay [1] can be described thus: ATG_CRE_CIS: Attagene CIS-FACTORIAL HepG2 Assay for human cAMP Responsive Element (CRE) binding protein 3 (AID 2282926). As to conditions: HepG2 CRE cis-reporter, Attagene multiplexed mRNA; actives raise or lower the signal. The method in brief:
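Human liver HepG2, transient MRTU transfection, 24 h compound exposure. Total RNA → oligo(dT) RT → PCR → 6-FAM primer extension → HpaI cut → CE. Activity called both directions vs DMSO.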

The target of assay [2] is CCAAT/enhancer-binding protein beta (Homo sapiens) (UniProt P17676). Nature of the assay: ATG_C_EBP_CIS: Attagene CIS-FACTORIAL HepG2 Assay for human CCAAT/Enhancer Binding Protein (C/EBP) beta (AID 2282927). As to conditions: HepG2 Attagene cis-factorial transcription factor reporter; actives raise or lower the signal. Put shortly: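 Endogenous C/EBPb-driven reporter transcripts measured in transfected human HepG2 cells at 24 h via RT-PCR and capillary electrophoresis of labelled fragments. Activity fitted in both directions relative to DMSO baseline.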

Assay [3] can be described thus: ATG_DR4_LXR_CIS: Attagene CIS-FACTORIAL HepG2 Assay for human Liver X Receptor (LXR), DR4 submotif (AID 2282929). Conditions: HepG2 Attagene DR4 cis-reporter, mRNA transcription; actives raise or lower the signal. The method in brief:
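Measures endogenous transcription factor activity via a DR4-driven reporter transcript in human HepG2 cells. Compounds incubated 24 h; mRNA quantified by RT-PCR and capillary electrophoresis, analysed as gain or loss of signal versus DMSO.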

Assay [4] in a line: ATG_AP_2_CIS: Attagene CIS-FACTORIAL HepG2 Assay for human Activator Protein 2 (AP-2) (AID 2282932). Conditions: HepG2 AP-2 cis-reporter, Attagene transcription factor profiling; actives raise or lower the signal. The method in brief:
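HepG2, transient MRTU transfection, cis-regulated reporters; 24 h compound exposure; RNA isolated, RT-PCR, 6-FAM labelling, HpaI digest, CE fluorescence. DMSO = negative control/baseline, bidirectional fit.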

A short description of assay [5]: ATG_BRE_CIS: Attagene CIS-FACTORIAL HepG2 Assay for human Bone Morphogenetic Protein (BMP) Response Element (BRE) (AID 2282933). Conditions: HepG2 BMP response element reporter, Attagene transcription factor profiling; actives raise or lower the signal. The method in brief: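 Read-out: reporter mRNA induction quantified by RT-PCR and capillary electrophoresis after 24 h chemical exposure of transfected HepG2 cells. Endogenous factor activity on the BMP response element; gain or loss fitted against DMSO baseline.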

Assay [6] deals with Transcription factor E2F1 (Homo sapiens) (UniProt Q01094). As to the kind of experiment: ATG_E2F_CIS: Attagene CIS-FACTORIAL HepG2 Assay for human E2F Transcription Factor 1 (AID 2282935). Conditions: HepG2 Attagene cis-reporter, E2F reporter RNA transcripts; actives raise or lower the signal. Put shortly:
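Cis-element reporter mRNA induction in transiently transfected HepG2, 24 h exposure. Activity fitted in both directions relative to DMSO negative control.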

Assay [7] in a line: ATG_EGR_CIS: Attagene CIS-FACTORIAL HepG2 Assay for human Early Growth Response 1 (EGR1) (AID 2282938). Conditions: HepG2 Attagene CIS-FACTORIAL EGR reporter mRNA; actives raise or lower the signal. Put shortly: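 Cell-based multiplex transcription assay: HepG2 carrying transfected cis-element reporter units, 24 h chemical treatment. Fluorescence from capillary electrophoresis of RT-PCR products gives mRNA levels; fitting is bidirectional relative to DMSO.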

Assay [8] is described as follows: ATG_M_19_CIS: Attagene CIS-FACTORIAL HepG2 Assay for M19 Transcription Factor (Internal Marker) (AID 2282939). As to conditions: HepG2 Attagene CIS-FACTORIAL M19 internal marker reporter; actives raise or lower the signal. The method in brief:
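Readout: fluorescent reporter-transcript fragments by capillary electrophoresis after RT-PCR. Human HepG2 liver cells carried transfected MRTU constructs reporting endogenous transcription-factor activity; exposure 24 h. Gain or loss of signal fitted relative to DMSO.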

A short description of assay [9]: ATG_Ets_CIS: Attagene CIS-FACTORIAL HepG2 Assay for human Erythroblast Transformation Specific (ETS) (AID 2282941). Conditions: HepG2 ETS cis-reporter transcription, actives raise or lower the signal. Put shortly: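 Human HepG2 hepatoma cells were transiently transfected with promoter-driven reporter constructs and treated for 24 hours. Reporter transcripts were quantified by RT-PCR with fluorescent primer extension; bidirectional curve fitting used DMSO as reference.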

Assay [10] concerns the target Hepatocyte nuclear factor 3-beta (Homo sapiens) (UniProt Q9Y261). Nature of the assay: ATG_FoxA2_CIS: Attagene CIS-FACTORIAL HepG2 Assay for human Forkhead box A2 (FOXA2) (AID 2282942). As to conditions: HepG2 cis-reporter transcription factor activity, 24 h; actives raise or lower the signal. The method in brief: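 In transiently transfected human HepG2 cells, promoter-driven reporter mRNA levels after 24 h chemical exposure are determined via RT-PCR with capillary electrophoresis. DMSO serves as baseline for bidirectional fitting.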

A short description of assay [11]: ATG_FoxO_CIS: Attagene CIS-FACTORIAL HepG2 Assay for human Forkhead box O (FoxO) (AID 2282943). As to conditions: HepG2 Attagene cis-reporter, FoxO element, mRNA; actives raise or lower the signal. Put shortly: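 Endogenous transcription factor activity read from multiplexed cis-promoter reporter transcripts in transiently transfected HepG2, 24 h after dosing. Reporter RNA measured via RT-PCR plus capillary electrophoresis of FAM-labeled products; gain or loss relative to DMSO.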

Assay [12] is described as follows: ATG_GATA_CIS: Attagene CIS-FACTORIAL HepG2 Assay for human GATA Binding Protein (AID 2282944). As to conditions: HepG2 GATA cis-element reporter, Attagene multiplex mRNA; actives raise or lower the signal. Put shortly:
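Read-out: fluorescent reporter mRNA fragments resolved by capillary electrophoresis after RT-PCR. Human liver HepG2 cells carried transiently transfected cis-regulated reporter constructs; chemicals incubated 24 h; gain or loss of signal fitted relative to DMSO.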

Assay [13] in a line: ATG_GLI_CIS: Attagene CIS-FACTORIAL HepG2 Assay for human Zinc Finger Protein GLI1 (AID 2282945). Conditions: HepG2, Attagene cis-factorial reporter mRNA, GLI element; actives raise or lower the signal. The method in brief: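 Bidirectional curve fits relative to DMSO, using reporter mRNA levels from RT-PCR plus capillary electrophoresis. Cells were HepG2 transiently carrying cis-regulated reporter constructs, harvested 24 h after dosing.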

Assay [14] in a line: ATG_M_06_CIS: Attagene CIS-FACTORIAL HepG2 Assay for M06 Transcription Factor (Internal Marker) (AID 2282950). As to conditions: HepG2 Attagene CIS-FACTORIAL M06 internal marker reporter; actives raise or lower the signal. Put shortly: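 Terse: HepG2, transient MRTU transfection (FuGene 6), 24 h dosing; total RNA, oligo(dT) RT, PCR, FAM label, HpaI cut, capillary electrophoresis; bidirectional fit vs DMSO baseline; background-control endpoint.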

The nature of assay [15]: ATG_MRE_CIS: Attagene CIS-FACTORIAL HepG2 Assay for human Metal Responsive Element (MRE) (AID 2282954). As to conditions: HepG2 MRE cis-reporter transcription, Attagene multiplex; actives raise or lower the signal. The method in brief:
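Transient MRTU transfection of HepG2 (FuGene 6); 24 h dosing; total RNA → oligo(dT) RT, PCR, 6-FAM primer extension, HpaI cut, CE. Bidirectional fit vs DMSO.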

Assay [16] has as its target Paired box protein Pax-6 (Homo sapiens) (UniProt P26367). Nature of the assay: ATG_Pax6_CIS: Attagene CIS-FACTORIAL HepG2 Assay for human Paired Box 6 (PAX6) (AID 2282956). As to conditions: HepG2 CIS-FACTORIAL PAX6 reporter transcription, RNA readout; actives raise or lower the signal. Put shortly: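 Multiplexed cis-reporter HepG2 system; 24 h treatment; reporter mRNA read by RT-PCR/CE fluorescence; bidirectional fit vs DMSO.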

The nature of assay [17]: ATG_PXRE_CIS: Attagene CIS-FACTORIAL HepG2 Assay for human Pregnane X Receptor Element (PXRE) (AID 2282957). As to conditions: HepG2 Attagene CIS-FACTORIAL PXRE reporter, mRNA; actives raise or lower the signal. The method in brief: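 Transfect HepG2 with MRTUs (cis promoter elements); dose chemical, incubate 24 h; isolate RNA, RT with oligo(dT), PCR, 6-FAM label, HpaI cut, CE. Gain/loss fit vs DMSO.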

The nature of assay [18]: ATG_Sox_CIS: Attagene CIS-FACTORIAL HepG2 Assay for human SRY-box transcription factor (SOX) (AID 2282960). As to conditions: HepG2 Attagene cis-factorial SOX reporter, mRNA; actives raise or lower the signal. The method in brief:
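After 24 h of chemical treatment, transfected HepG2 reporter cells are lysed for total RNA. Transcript levels come from RT-PCR with labelled primer extension and capillary electrophoresis, analysed bidirectionally versus DMSO.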

The target in assay [19] is Transcription factor Sp1 (Homo sapiens) (UniProt P08047). Nature of the assay: ATG_Sp1_CIS: Attagene CIS-FACTORIAL HepG2 Assay for human Specificity Protein 1 (Sp1) (AID 2282961). Conditions: HepG2 Sp1 cis-reporter transcription, actives raise or lower the signal. The method in brief:
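Sp1-driven reporter mRNA, read as capillary electrophoresis fluorescence after RT-PCR, in transiently transfected HepG2 cells dosed for 24 h; signal change in either direction relative to DMSO.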

Assay [20] can be described thus: ATG_SREBP_CIS: Attagene CIS-FACTORIAL HepG2 Assay for human Sterol Regulatory Element Binding (SREBP) (AID 2282962). Conditions: HepG2 Attagene cis-factorial SREBP reporter, mRNA; actives raise or lower the signal. The method in brief: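 mRNA induction of transfected cis-promoter reporters in HepG2 cells, 24 h post-dose. Detection: RT-PCR with 6-FAM-labelled products, HpaI digest, capillary electrophoresis. DMSO served as negative control and baseline.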

Activity calls are given as the source filed them. Rule for the calls: active = hit-call score of the fitted dose curve at least 0.9, where 1 is the maximum; inactive = score below 0.9.

Sequence of Transcription factor E2F1 (Homo sapiens) (Q01094 whole entry, looked up): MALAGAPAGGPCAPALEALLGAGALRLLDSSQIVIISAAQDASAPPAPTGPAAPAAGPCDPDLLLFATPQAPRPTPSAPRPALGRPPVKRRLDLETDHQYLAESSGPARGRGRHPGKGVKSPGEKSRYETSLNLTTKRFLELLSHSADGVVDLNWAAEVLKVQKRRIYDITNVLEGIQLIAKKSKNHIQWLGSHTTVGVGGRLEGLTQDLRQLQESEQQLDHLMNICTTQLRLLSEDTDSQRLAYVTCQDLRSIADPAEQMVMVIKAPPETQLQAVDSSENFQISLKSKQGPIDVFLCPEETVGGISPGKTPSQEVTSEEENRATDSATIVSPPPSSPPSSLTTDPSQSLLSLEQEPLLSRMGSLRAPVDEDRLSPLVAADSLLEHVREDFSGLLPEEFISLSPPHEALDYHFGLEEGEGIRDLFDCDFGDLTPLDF
Sequence of Hepatocyte nuclear factor 3-beta (Homo sapiens) (Q9Y261 whole entry, looked up): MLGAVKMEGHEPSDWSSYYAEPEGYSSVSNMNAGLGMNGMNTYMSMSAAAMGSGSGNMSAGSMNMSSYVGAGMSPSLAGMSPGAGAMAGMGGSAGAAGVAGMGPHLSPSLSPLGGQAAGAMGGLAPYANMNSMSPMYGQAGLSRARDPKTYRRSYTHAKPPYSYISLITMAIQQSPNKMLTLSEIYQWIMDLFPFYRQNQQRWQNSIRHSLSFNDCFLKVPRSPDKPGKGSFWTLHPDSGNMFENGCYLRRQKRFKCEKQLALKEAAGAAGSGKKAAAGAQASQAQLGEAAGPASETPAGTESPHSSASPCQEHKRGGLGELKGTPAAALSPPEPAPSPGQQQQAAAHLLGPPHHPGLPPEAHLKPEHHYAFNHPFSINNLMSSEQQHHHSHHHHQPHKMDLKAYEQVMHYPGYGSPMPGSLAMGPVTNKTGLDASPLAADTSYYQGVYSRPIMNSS
Sequence of CCAAT/enhancer-binding protein beta (Homo sapiens) (P17676 whole entry, looked up, the tested form may be a part): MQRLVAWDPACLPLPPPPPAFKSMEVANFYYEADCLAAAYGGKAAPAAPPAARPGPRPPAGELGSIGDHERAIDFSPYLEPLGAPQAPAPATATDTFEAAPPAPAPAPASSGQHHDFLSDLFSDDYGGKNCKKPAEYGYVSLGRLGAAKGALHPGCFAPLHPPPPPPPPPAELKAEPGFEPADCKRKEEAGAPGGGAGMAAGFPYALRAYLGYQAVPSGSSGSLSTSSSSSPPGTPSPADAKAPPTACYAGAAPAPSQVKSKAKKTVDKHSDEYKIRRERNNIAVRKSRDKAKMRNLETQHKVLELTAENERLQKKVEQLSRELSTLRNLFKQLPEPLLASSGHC
Sequence of Paired box protein Pax-6 (Homo sapiens) (P26367 whole entry, looked up): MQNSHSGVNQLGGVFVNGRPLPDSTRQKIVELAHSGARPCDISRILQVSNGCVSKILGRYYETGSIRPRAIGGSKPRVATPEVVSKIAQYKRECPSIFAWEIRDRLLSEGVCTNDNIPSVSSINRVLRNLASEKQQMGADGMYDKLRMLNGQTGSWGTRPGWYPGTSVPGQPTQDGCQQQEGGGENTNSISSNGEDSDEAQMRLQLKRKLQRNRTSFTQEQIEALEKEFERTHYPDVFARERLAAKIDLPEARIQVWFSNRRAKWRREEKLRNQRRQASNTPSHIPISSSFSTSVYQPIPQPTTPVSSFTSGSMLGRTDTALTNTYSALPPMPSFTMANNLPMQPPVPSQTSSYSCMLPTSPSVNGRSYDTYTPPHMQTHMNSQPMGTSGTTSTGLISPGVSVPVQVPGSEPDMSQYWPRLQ
Sequence of Transcription factor Sp1 (Homo sapiens) (P08047 whole entry, looked up): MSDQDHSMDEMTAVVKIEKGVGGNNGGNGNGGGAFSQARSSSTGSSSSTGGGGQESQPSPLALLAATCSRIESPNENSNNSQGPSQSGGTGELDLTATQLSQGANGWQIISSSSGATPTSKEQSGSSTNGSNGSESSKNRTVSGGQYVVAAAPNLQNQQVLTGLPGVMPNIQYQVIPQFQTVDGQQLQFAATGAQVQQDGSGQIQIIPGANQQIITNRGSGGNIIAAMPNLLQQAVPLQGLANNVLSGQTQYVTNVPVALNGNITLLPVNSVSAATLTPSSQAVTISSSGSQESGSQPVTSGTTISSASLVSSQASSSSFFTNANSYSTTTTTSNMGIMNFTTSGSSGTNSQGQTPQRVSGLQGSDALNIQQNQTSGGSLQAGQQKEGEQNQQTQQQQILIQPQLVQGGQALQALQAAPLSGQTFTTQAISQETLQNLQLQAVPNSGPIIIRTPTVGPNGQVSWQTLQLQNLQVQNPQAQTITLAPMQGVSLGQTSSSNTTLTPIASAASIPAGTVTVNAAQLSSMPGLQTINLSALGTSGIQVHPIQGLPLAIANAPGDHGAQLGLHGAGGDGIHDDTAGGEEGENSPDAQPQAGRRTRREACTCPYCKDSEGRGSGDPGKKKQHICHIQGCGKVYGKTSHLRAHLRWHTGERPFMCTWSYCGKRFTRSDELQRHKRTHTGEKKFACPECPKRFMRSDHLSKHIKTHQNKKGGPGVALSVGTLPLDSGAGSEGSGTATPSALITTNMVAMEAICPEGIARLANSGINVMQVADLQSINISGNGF

For `ClCCCCCCCl`, the compound was classed as inactive in assay [1], in [2], in assay [3], in assay [4], in [5] and in assay [6]. Further, the result in assay [7], in assay [8], in assay [9], in assay [10], in [11] and in assay [12] was inactive. Further, the outcome in assay [13], in assay [14], in [15], in assay [16], in assay [17] and in assay [18] was inactive. For the same compound, the result in assay [19] and in assay [20] was inactive.

On to `CN1C(=O)CCS(=O)(=O)C1c1ccc(Cl)cc1` (stereo not given), for which the compound was classed as inactive in assay [1], in [2], in assay [3], in [4], in assay [5] and in assay [6]. The compound was called inactive in [7], in assay [8], in assay [9], in [10], in [11] and in [12]. Also, the compound was called inactive in [13], in assay [14], in [15], in assay [16], in [17] and in [18]. In addition, the compound was called inactive in [19] and in assay [20].

In the case of `Nc1ccccc1C(=O)OCCc1ccccc1`, the result in assay [1], in [2], in [3], in assay [4], in assay [5] and in assay [6] was inactive. Further, the compound was classed as inactive in assay [7], in assay [8], in assay [9], in assay [11], in assay [12] and in [13]. Besides, the compound was classed as inactive in [14], in assay [16], in assay [18], in assay [19] and in assay [20]. Besides, the AC50 (as a rule, the concentration giving half of the maximal activity seen) is 14.6 µM (active) in assay [10], 33.4 µM (active) in assay [15] and 12.3 µM (active) in [17].

For the compound `CC[N+](=O)[O-]`, the outcome in [1], in [2], in assay [3], in assay [4], in [5] and in assay [6] was inactive. Also, the compound was called inactive in assay [7], in [8], in assay [9], in [10], in [11] and in assay [12]. Besides, the compound was classed as inactive in assay [13], in assay [14], in assay [15], in assay [16], in assay [17] and in [18]. For the same compound, the result in assay [19] and in assay [20] was inactive.

For `Nc1ccc([N+](=O)[O-])cc1N`, the call in assay [1], in assay [2], in assay [3], in assay [4], in assay [5] and in assay [6] was inactive. The outcome in assay [7], in assay [8], in [9], in [10], in [11] and in [12] was inactive. For the same compound, the compound was classed as inactive in assay [13], in [14], in assay [15], in assay [16], in assay [17] and in [18]. For the same compound, the outcome in assay [19] and in assay [20] was inactive.

`CC(Cc1ccc(C(C)(C)C)cc1)CN1C[C@@H](C)O[C@@H](C)C1` (stereo not given in full): the compound was called inactive in [1], in assay [2], in [3], in assay [4], in assay [6] and in assay [7]. Also, the outcome in assay [8], in assay [9], in assay [10], in assay [11], in assay [12] and in [13] was inactive. The compound was called inactive in assay [14], in [16], in assay [19] and in assay [20]. Moreover, the AC50 in assay [5] was 50.3 µM (active); in assay [15], 24.2 µM (active); in [17], 4.18 µM (active); in assay [18], 24.7 µM (active).

These data come from PubChem BioAssay (EPA / NIEHS).
